Laboratory results: PubChem BioAssay (Tox21)
Records with an inconclusive call do not appear. Activity calls are given as the source filed them. Calls come from the whole dose curve; as a rule, active = well fitted curve in the direction sought with a large enough effect in the repeat runs; inconclusive = weak or mixed curves; inactive = no such curve, though single readings can be large; an effect the other way counts as inactive or inconclusive.

Experiments:
[1] = qHTS RealTime-Glo MT Cell Viability Assay in HEK293 cells - 0 hour (AID 1224880); details: RealTime-Glo luminescence; series mostly up to 76.8 µM; note: top concentration of the series differs between compounds; nearly all actives have a fitted effect of over 45% in size
In short: (§1)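 Luminescence, which tracks viable cell number through reduction of the prosubstrate to a NanoLuc substrate, was read over continuous 37 C culture. Cells (600/well) were premixed with reagent and rested 5 h before 23 nL of compound in DMSO was pinned.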

[2] = A CellTox Green Cytotoxicity Assay to monitor cytotoxicity in HEK293 cells - 32 hour (AID 1224881); details: CellTox Green fluorescence; series mostly up to 76.8 µM; note: nearly all actives have a fitted effect of over 40% in size
In short: (§2)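 Fluorescence from a DNA-binding dye excluded by viable cells was measured repeatedly in the same HEK293 wells (600 cells/well) during continuous compound exposure at 37 C. Each assay gives one read point: 0, 8, 16, 24, 32 or 40 h.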

[3] = A CellTox Green Cytotoxicity Assay to monitor cytotoxicity in HepG2 cells - 0 hour (AID 1224882); details: CellTox Green fluorescence; series mostly up to 76.8 µM; note: nearly all actives have a fitted effect of over 35% in size
In short: (§3)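 Real-time cytotoxicity: fluorescence of a cell-impermeant cyanine dye binding DNA of dead HepG2 cells, measured repeatedly (0–40 h) during compound exposure at 37 C. Cells seeded 600/well with reagent, dosed after 5 h.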

[4] = A CellTox Green Cytotoxicity Assay to monitor cytotoxicity in HepG2 cells - 32 hour (AID 1224883); details: CellTox Green fluorescence; series mostly up to 76.8 µM; note: nearly all actives have a fitted effect of over 50% in size
In short: as §3

[5] = A CellTox Green Cytotoxicity Assay to monitor cytotoxicity in HEK293 cells - 8 hour (AID 1224884); details: CellTox Green fluorescence; series mostly up to 76.8 µM; note: nearly all actives have a fitted effect of over 35% in size
In short: as §2

[6] = qHTS RealTime-Glo MT Cell Viability Assay in HepG2 cells - 16 hour (AID 1224885); details: RealTime-Glo luminescence; series mostly up to 76.8 µM; note: nearly all actives have a fitted effect of over 50% in size
In short: (§4)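 HepG2 suspension premixed with RealTime-Glo reagents is plated at 600 cells per well and left 5 h at 37 C/5% CO2. Compounds in DMSO then go in, and bioluminescence reflecting viable cell number is recorded over 40 h.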

[7] = qHTS RealTime-Glo MT Cell Viability Assay in HEK293 cells - 8 hour (AID 1224887); details: RealTime-Glo luminescence; series mostly up to 76.8 µM; note: top concentration of the series differs between compounds; nearly all actives have a fitted effect of over 50% in size
In short: as §1

[8] = A CellTox Green Cytotoxicity Assay to monitor cytotoxicity in HEK293 cells - 16 hour (AID 1224888); details: CellTox Green fluorescence; series mostly up to 76.8 µM; note: nearly all actives have a fitted effect of over 35% in size
In short: as §2

[9] = qHTS RealTime-Glo MT Cell Viability Assay in HepG2 cells - 0 hour (AID 1224889); details: RealTime-Glo luminescence; series mostly up to 76.8 µM; note: nearly all actives have a fitted effect of over 50% in size
In short: as §4

[10] = qHTS RealTime-Glo MT Cell Viability Assay in HEK293 cells - 24 hour (AID 1224886); details: RealTime-Glo luminescence; series mostly up to 76.8 µM
In short: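 Reads taken at 0, 8, 16, 24, 32 and 40 h from the same wells. HEK293 cells (600/well) carried RealTime-Glo reagents from seeding, with compound added after a 5 h settle at 37 C.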
% is set by controls: 0 for no effect and ±100 for the full control effect.

NC(CS)C(=O)O (stereo not drawn)
inactive: outcome [1] | Potency [2] | Potency [3] | Potency [4] | Potency [5] | outcome [6] | Potency [7] | Potency [8] | Potency [9]

NCC[C@H](O)C(=O)N[C@@H]1C[C@H](N)[C@@H](O[C@H]2O[C@H](CN)[C@@H](O)[C@H](O)[C@H]2O)[C@H](O)[C@H]1O[C@H]1O[C@H](CO)[C@@H](O)[C@H](N)[C@H]1O
inactive: activity change, negative = cytotoxicity [1] 1.06% [at 0.29 µM] | cytotoxicity increase [2] 0.628% [at 0.29 µM] | cytotoxicity [3] -4.16% [at 0.29 µM] | cytotoxicity increase [4] -0.727% [at 0.29 µM] | cytotoxicity increase [5] -8.01% [at 0.29 µM] | activity change, negative = cytotoxic [6] 3.3% [at 0.29 µM] | activity change, negative = cytotoxicity [7] 2.61% [at 0.29 µM] | activity change [8] 0.183% [at 0.29 µM, stronger effect = higher value] | activity change, negative = cytotoxicity [9] 7.1% [at 0.29 µM]

O=C(O)C(O)[C@H](O)[C@@H](O)[C@H](O)[C@H](O)CO (stereo partly drawn)
inactive: outcome [1] | Potency [2] | Potency [3] | Potency [4] | outcome [6] | Potency [10] | Potency [7] | Potency [8] | Potency [9]

CCCCCCCCCCCCI
inactive: outcome [1] | Potency [2] | Potency [3] | Potency [4] | outcome [6] | Potency [10] | Potency [7] | Potency [8] | Potency [9]

CCC(=O)Nc1cccc(N)c1
inactive: outcome [1] | Potency [2] | Potency [3] | Potency [4] | outcome [6] | Potency [10] | Potency [7] | Potency [8] | Potency [9]

CCOC(=O)[C@H](CCc1ccccc1)N[C@@H](C)C(=O)N1CCC[C@H]1C(=O)O
inactive: outcome [1] | Potency [2] | Potency [3] | Potency [4] | Potency [5] | outcome [6] | Potency [7] | Potency [8] | Potency [9]

CCOC(=O)Cn1c(=O)sc2cccc(Cl)c21
inactive: outcome [1] | Potency [2] | Potency [3] | Potency [4] | Potency [5] | Potency [10] | Potency [7] | Potency [8] | Potency [9]

N#CCc1ccccc1[N+](=O)[O-]
inactive: outcome [1] | Potency [2] | Potency [3] | Potency [4] | outcome [6] | Potency [10] | Potency [7] | Potency [8] | Potency [9]

CCc1cc(S(=O)(=O)O)c2cc(C(C)C)cccc1-2
inactive: outcome [1] | Potency [2] | Potency [3] | Potency [4] | Potency [5] | outcome [6] | Potency [7] | Potency [8] | Potency [9]

CCC(=O)c1cccc(Cl)c1
inactive: outcome [1] | Potency [2] | Potency [3] | Potency [4] | Potency [5] | outcome [6] | Potency [7] | Potency [8] | Potency [9]

Cc1ccccc1Br
inactive: outcome [1] | Potency [2] | Potency [3] | Potency [4] | Potency [5] | outcome [6] | Potency [7] | Potency [8] | Potency [9]

CC(C)(C)N(CCO)CCO
inactive: outcome [1] | Potency [2] | Potency [3] | Potency [4] | Potency [5] | outcome [6] | Potency [7] | Potency [8] | Potency [9]

OCCCCCCO
inactive: outcome [1] | Potency [2] | Potency [3] | Potency [4] | outcome [6] | Potency [10] | Potency [7] | Potency [8] | Potency [9]

COCCOC(=O)CC#N
inactive: outcome [1] | Potency [2] | Potency [3] | Potency [4] | outcome [6] | Potency [10] | Potency [7] | Potency [8] | Potency [9]

CCCCc1ccc(N)cc1
inactive: outcome [1] | Potency [2] | Potency [3] | Potency [4] | Potency [5] | outcome [6] | Potency [7] | Potency [8] | Potency [9]

C=C(C)C(=O)OCCCCCCCCCCCCCCCCCC
inactive: activity change, negative = cytotoxicity [1] 4.5% [at 15.8 µM] | cytotoxicity increase [2] 3.44% [at 15.8 µM] | cytotoxicity [3] 0.514% [at 15.8 µM] | cytotoxicity increase [4] -0.434% [at 15.8 µM] | activity change, negative = cytotoxic [6] 0.444% [at 15.8 µM] | activity change, negative = cytotoxicity [10] 11.4% [at 15.8 µM] | activity change, negative = cytotoxicity [7] 4.13% [at 15.8 µM] | activity change [8] 0.239% [at 15.8 µM, stronger effect = higher value] | activity change, negative = cytotoxicity [9] -1.29% [at 15.8 µM]

COc1cccc(OC)c1
inactive: outcome [1] | Potency [2] | Potency [3] | Potency [4] | outcome [6] | Potency [10] | Potency [7] | Potency [8] | Potency [9]

OC/C=C/c1ccccc1
inactive: outcome [1] | Potency [2] | Potency [3] | Potency [4] | outcome [6] | Potency [10] | Potency [7] | Potency [8] | Potency [9]

CC(=O)c1ccc(C)cc1
inactive: outcome [1] | Potency [2] | Potency [3] | Potency [4] | outcome [6] | Potency [10] | Potency [7] | Potency [8] | Potency [9]

COC(=O)CCCCCCCCC(=O)OC
inactive: outcome [1] | Potency [2] | Potency [3] | Potency [4] | outcome [6] | Potency [10] | Potency [7] | Potency [8] | Potency [9]

OCC(CO)(CO)COCC(CO)(CO)CO
inactive: outcome [1] | Potency [2] | Potency [3] | Potency [5] | outcome [6] | Potency [10] | Potency [7] | Potency [8] | Potency [9]

C#CC(O)CCCCC (stereo not drawn)
inactive: outcome [1] | Potency [2] | Potency [3] | Potency [5] | outcome [6] | Potency [10] | Potency [7] | Potency [8] | Potency [9]

O=C(O)c1ccccc1-c1ccc(C(F)(F)F)cc1
inactive: outcome [1] | Potency [2] | Potency [3] | Potency [5] | outcome [6] | Potency [10] | Potency [7] | Potency [8] | Potency [9]

NC1CCN(c2cccc(Cl)n2)CC1
inactive: outcome [1] | Potency [2] | Potency [3] | Potency [5] | outcome [6] | Potency [10] | Potency [7] | Potency [8] | Potency [9]

CCC(=O)/C=C/c1ccc(OC)cc1
inactive: outcome [1] | Potency [2] | Potency [3] | Potency [5] | outcome [6] | Potency [10] | Potency [7] | Potency [8] | Potency [9]

Cc1nccn1CC1CCc2c(c3ccccc3n2C)C1=O (stereo not drawn)
inactive: outcome [1] | Potency [2] | Potency [3] | Potency [4] | outcome [6] | Potency [10] | Potency [7] | Potency [8] | Potency [9]

OCCN1C[C@H](O)[C@@H](O)[C@H](O)[C@H]1CO
inactive: outcome [1] | Potency [2] | Potency [3] | Potency [4] | outcome [6] | Potency [10] | Potency [7] | Potency [8] | Potency [9]
